The nature of the experiment: qHTS drug screen for cell cycle checkpoint inhibitors in PARPi-resistant BRCA-mutant ovarian cancer cell lines. (AID 1963452). Particulars: PEO1/OlaR viability, CellTiter-Glo luminescence, 96 h; measured here: PEO1 parental Z-AUC; stronger effect = lower value. Summed up: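 PEO1, PEO4 and PEO1/OlaR ovarian cancer cells, 600 per well, exposed 96 h at 37C to a dilution series. Viability read by CellTiter-Glo luminescence, normalized to DMSO and empty wells; activity summarized as Z-AUC.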
Consider `O=S(=O)(c1cccc2cnccc12)N1CCCNCC1`, for which the Z-AUC was -0.265.

Regarding `Oc1c(Cl)cc(Cl)c2cccnc12`, the Z-AUC is -0.0999.

Regarding `Nc1nc(=S)c2[nH]cnc2[nH]1`, the Z-AUC is -0.887.

With `CCc1cc(C(N)=S)ccn1`, the Z-AUC was -0.0543.

Consider `C1CCC(C(CC2CCCCN2)C2CCCCC2)CC1` (stereo not given), for which the Z-AUC is -0.095.

Consider `CC(C)(C)NC(=O)[C@H]1CC[C@H]2[C@@H]3CC[C@H]4NC(=O)C=C[C@]4(C)[C@H]3CC[C@]12C`, for which the Z-AUC stood at 1.04.

As to `CC(C)(C)C(=O)OCOP(=O)(COCCn1cnc2c(N)ncnc21)OCOC(=O)C(C)(C)C`, the Z-AUC worked out at 0.013.

Turning to `CCn1cc(C(=O)O)c(=O)c2cc(F)c(N3CCN(C)CC3)cc21`, the Z-AUC worked out at 0.931.

Turning to `CC1=CC(=O)c2ccccc2C1=O`, the Z-AUC is 0.394.

As to `CCN(CC)CCn1c(=O)c(Cc2ccc(OC)cc2)nc2ccccc21`, the Z-AUC worked out at 1.23.

Take `CN(Cc1cc(Br)cc(Br)c1N)C1CCCCC1`: the Z-AUC stood at 1.12.

As to `COC(c1ccccc1)(c1ccccc1)[C@H](Oc1nc(C)cc(C)n1)C(=O)O`, the Z-AUC worked out at 1.24.

Take `CCOc1cc(N)c(Cl)cc1C(=O)NCC1CN(Cc2ccc(F)cc2)CCO1` (stereo not given): the Z-AUC came to 1.17.

`COc1ccc(-c2ccc3cc(C(=O)O)ccc3c2)cc1C12CC3CC(CC(C3)C1)C2`: the Z-AUC was -0.0792.

In the case of `Nc1[nH]c(=O)ncc1F`, the Z-AUC was found to be 1.6.

Turning to `O=C(O)c1cc(=O)[nH]c(=O)[nH]1`, the Z-AUC is -0.118.

Take `CC1=NN(c2ccccc2)C(=O)C1`: the Z-AUC stood at 0.838.

On to `COc1cc(NCc2ccc3nc(N)nc(N)c3c2C)cc(OC)c1OC`, for which the Z-AUC amounted to 0.153.

On to `COc1cc([C@@H]2c3cc4c(cc3[C@H](O)[C@H]3COC(=O)[C@H]23)OCO4)cc(OC)c1OC`, for which the Z-AUC is -1.81.

Turning to `C#CCN[C@@H]1CCc2ccccc21`, the Z-AUC is -0.355.

For the origin of these results see PubChem BioAssay (NCATS).
